From PubChem BioAssay
E coli Lon inh: E. coli protease La inhibition; P0A9M0; purified E. coli Lon protease, fluorescence polarization; inhibition, % at 7.94 µM; 360,000 compounds, 0.42% hits; AID 602123; in the data active means inhibition above about 13%, passing the limit was not always enough;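 further: 0% = enzyme with probe and DMSO and 100% = no enzyme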
LANA-H2A inh: blocks KSHV LANA binding to histone H2A/H2B. inhibition, % (no concentration beside the values). AID 2629. Q9QR71. 320,000 compounds, 0.6% hits. cell-free LANA-H2A/H2B peptide, fluorescence polarization; in the data active means inhibition mostly above about 10%, no sharp cut-off; inactive means mostly below about 6.7%
GLD-1 RNA inh: GLD-1-TGE RNA interaction inhibition (C. elegans). Q17339. purified GLD-1 + fluorescein TGE RNA, fluorescence polarization. inhibition, % at 5.96 µM. 320,000 compounds, 0.44% hits;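 active means percent inhibition above a per-plate cutoff, the plate mean of test compounds plus 3 SD, cut at about 30% in these data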;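 further: 0% = DMSO wells with GLD-1 and probe and 100% = wells lacking GLD-1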
Target sequence (Q17339 whole entry, looked up): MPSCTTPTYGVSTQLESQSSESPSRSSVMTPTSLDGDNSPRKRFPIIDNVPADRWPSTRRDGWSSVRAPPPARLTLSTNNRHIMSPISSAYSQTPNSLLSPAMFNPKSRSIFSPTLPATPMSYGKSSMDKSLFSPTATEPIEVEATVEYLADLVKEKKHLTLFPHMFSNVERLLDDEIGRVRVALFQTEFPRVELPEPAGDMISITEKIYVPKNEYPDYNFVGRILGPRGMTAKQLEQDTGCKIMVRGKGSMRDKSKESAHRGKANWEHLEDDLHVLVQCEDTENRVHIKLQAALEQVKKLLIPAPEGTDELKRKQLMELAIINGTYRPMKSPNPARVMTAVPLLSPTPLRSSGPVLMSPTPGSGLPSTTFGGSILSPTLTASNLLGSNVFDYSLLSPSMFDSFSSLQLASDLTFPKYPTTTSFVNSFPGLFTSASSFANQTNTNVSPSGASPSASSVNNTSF
Keap1-Nrf2 PPI: inhibitors of human Keap1-Nrf2 protein-protein interaction | inhibition, % at 9.4 µM | 340,000 compounds, 0.15% hits | Q14145 | Keap1 Kelch-Nrf2 peptide fluorescence polarization, 1536-well | AID 504523; in the data active means inhibition above about 12%;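 further: human Keap1 Kelch domain with fluorescein labeled Nrf2 9mer peptide probe; 0% = neutral control wells and 100% = peptide positive control; higher means more block of Keap1 binding to Nrf2 peptide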
EBV gp42 block: inhibitors of Epstein-Barr virus glycoprotein 42; Q1HVG2; Fluorescence polarization binding assay, mP read-out; inhibition, % (tested at 21.74 µM); 220,000 compounds, 0.42% hits; in the data active means inhibition above about 50%
LANA DNA inh: blocks KSHV LANA C-terminal domain binding to DNA; MBP-C-LANA/FAM-LBS DNA binding, fluorescence polarization; inhibition, % at 9 µM; 340,000 compounds, 0.078% hits; AID 504423;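 active means highest replicate inhibition at or above 60% at 9 µM, even if other replicates fall short; inactive means all replicates below 60% inhibition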;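 further: 0% = neutral control wells and 100% = 4 µM acridine orange control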
Active calls of the source: *; x = no result shown; + = active, no number. Compounds with a hit are over-represented: about 1.5% of the library has one in this group of screens.

SMILES	E coli Lon inh	LANA-H2A inh	GLD-1 RNA inh	Keap1-Nrf2 PPI	EBV gp42 block	LANA DNA inh
CCOC(=O)C(C)On1c(-c2cccc(Cl)c2)nc2ccc([N+](=O)[O-])cc21 (stereo unspecified)	6	51*	3	-3	-6	1
C/C=C/c1ccc2c(c1)O[C@@H](CN(C)C(=O)c1ccc(F)cc1)[C@@H](C)CN([C@H](C)CO)S2(=O)=O	-8	x	x	x	x	x
CCOc1ccccc1NC(=O)COC(=O)c1ccc2ccccc2n1	-6	111*	4	-2	x	-2
CC(O)(Cc1ccccn1)Cc1ccccn1	-4	x	x	3	x	1
Brc1ccc(Oc2ncc(CN3CCOCC3)s2)cc1	-8	-4	12	-3	-18	1
CC1=CC2=C(OC1N(C)C)c1cccc3cccc(c13)C2=O (stereo unspecified)	64*	7	110*	1	49	3
CCOc1ccc(/C=C2/SC(=O)NC2=S)cc1	-5	7	67*	3	7	6
Cc1ccc(OCC(=O)N(C)CC(=O)Nc2ccc(Cl)c(C(F)(F)F)c2)c([N+](=O)[O-])n1	3	105*	3	-1	x	0
CC(=O)c1c(C)oc2c1cc(NS(=O)(=O)c1ccc(C(=O)O)cc1)c1ccccc12	3	-6	16	5	x	0
CCOc1ccc(CN(C)C(=O)CNC(=O)c2ccc3ccccc3c2)cc1OC	-8	3	10	-4	x	-1
C[C@H]1COc2cc(N3CCC[C@H]3CO)ccc2S(=O)(=O)N1	-4	x	x	x	x	x
Cc1ccc(CN(C(=O)c2ccco2)C(C(=O)NC2CCCC2)c2cccnc2)cc1 (stereo unspecified)	-5	+	2	3	-1	0
COc1ccc(CC(=O)N(Cc2ccccc2)c2ccccc2)cc1S(=O)(=O)N1CCOCC1	-5	16*	2	-5	x	-1
CC(Oc1ccc(Cl)cc1)C(=O)Nc1nccs1 (stereo unspecified)	-6	21*	2	0	-11	1
C#CCNC(=O)C[C@@H]1C[C@@]2(C(=O)OCC)CCC=C2N(Cc2ccc3c(c2)OCO3)C1=O	8	x	x	x	x	x
COc1ccc(CCN2CC(C(=O)Nc3nnc(Cc4ccccc4)s3)CC2=O)cc1OC (stereo unspecified)	-9	11*	-8	-3	x	-1
COc1ccc(OC)c(N(CC(=O)NCc2ccccn2)S(C)(=O)=O)c1	31*	-1	-5	-2	-11	-1
CS(=O)(=O)N(CC(=O)N1CCN(Cc2ccccc2)CC1)c1ccccc1Br	2	-2	8	1	x	2
Cc1nc2cc(NC(=O)N3c4ccccc4CC3C)ccc2o1 (stereo unspecified)	-10	3	9	-2	-8	0
Cc1ccc(O)c(CP(=O)(c2ccccc2)c2ccccc2)c1	-5	6	9	-3	-15	0
O=C(CCN1CCCCC1)NNC(=O)C12CC3CC(CC(C3)C1)C2	6	-2	10	-5	-6	-1
CCOC(=O)[C@]12CCC=C1N(Cc1ccco1)C(=O)[C@H](CC(=O)N1CCN(C(=O)c3ccco3)CC1)C2	2	x	x	x	x	x
CN1C(=O)c2cccc(NCCCN3C(=O)c4ccccc4C3=O)c2C1=O	-1	-5	20	-16	-53	-8
O=C(COc1ccc(Cl)cc1Cl)NN=C1CCCCC1	-2	1	3	-5	14	2
Cc1ccc(C)c(-n2cc(CNCCc3cnccn3)c(-c3ccccc3)n2)c1	39*	-1	-3	-3	2	0
SMILES	E coli Lon inh	LANA-H2A inh	GLD-1 RNA inh	Keap1-Nrf2 PPI	EBV gp42 block	LANA DNA inh
CN1CCC(N2CCN(C3CN(C4CCCCC4)S(=O)(=O)C3)CC2)CC1 (stereo unspecified)	-14	x	x	x	x	x
CCOC(=O)C1=C(C)NC(=O)NC1C1CC=CCC1 (stereo unspecified)	2	-3	0	0	-22	0
N#CC1=C(N)Oc2cc(O)c(Cl)cc2C1c1ccccc1F (stereo unspecified)	-168	7	59*	-9	x	21
COc1ccc(Nc2nc(C(=O)N3CCc4ccccc4C3)cs2)cc1	-4	19*	7	-5	13	0
O=C(CC1c2ccccc2C=C(c2ccsc2)N1c1ccc(-c2cccnc2)cc1)C1CC1 (stereo unspecified)	6	x	x	x	x	x
Cc1nn(CC(=O)OCC(=O)NC(C)c2ccccc2)c(C)c1[N+](=O)[O-] (stereo unspecified)	-1	-4	3	-5	-10	0
COC/C=C/C1=CC2=CC(=O)C(C)(OC(=O)c3cnc4ccccc4n3)C(=O)C2=CN1C1CCCCC1 (stereo unspecified)	x	-3	14	x	x	x
Cc1ccc(C(C(=O)NC(C)(C)C)N(CC2CCCO2)C(=O)CCC(=O)Nc2ccccn2)cc1 (stereo unspecified)	-6	22*	-4	-1	x	-1
CN(c1ccc(O)cc1)c1nc(-c2ccccc2)cs1	8	+	7	-4	13	-1
CC(C)c1nc(SCC(=O)N2CCCCC2)c2c(=O)n(C)c(=O)n(C)c2n1	10	x	x	x	x	x
CC(=O)Nc1ccc2nc(NC(=O)c3ccc([N+](=O)[O-])s3)sc2c1	x	30*	4	x	15	x
COc1ccc(-c2nnc(SC(C)C(=O)Nc3c(C)n(C)n(-c4ccccc4)c3=O)o2)cc1 (stereo unspecified)	-5	2	-6	2	-22	0
COc1ccc2[nH]cc(CCNC(=O)C3CCCCC3)c2c1	-7	12*	-5	-3	x	-1
COC(=O)CCC(=O)Nc1sc(Cc2ccccc2)c(C)c1C(N)=O	4	22*	3	-4	-13	0
O=C(NC1CCS(=O)(=O)C1)c1ccc(N2CCCCC2)c([N+](=O)[O-])c1 (stereo unspecified)	1	4	5	3	x	0
CC(C)c1nc(C(=O)N2CCc3c([nH]c4ccccc34)C2c2ccccn2)cs1 (stereo unspecified)	4	14*	4	3	8	0
O=C(NCCN1CCC(n2c(=O)[nH]c3ccccc32)CC1)c1ccc(Cl)c(Cl)c1	5	x	x	x	x	x
Cc1c(NC(=O)CN2CCC(C(N)=O)CC2)cccc1[N+](=O)[O-]	5	5	7	-5	-12	-1
COc1cc(CN2CCC(Cc3ccccc3)CC2)cc([N+](=O)[O-])c1O	-2	20*	11	-3	x	0
COc1ccc(Cl)c(-c2cc(C(=O)Nc3ccc(F)cc3)[nH]n2)c1	-8	x	x	x	x	x
Cc1ccc(CN2CC[C@H]3C=CCc4cccc(c43)C2)cc1	-4	1	11	-5	x	0
Cc1cc(NC(=S)Nc2ccccc2)ccc1Br	-2	22*	7	-2	-4	-1
CS(=O)(=O)Oc1ccc2c(c1)O/C(=C\c1cccnc1)C2=O	7	2	10	1	-8	-2
COc1ccc(N(CC(=O)Nc2cccc(N(C)S(C)(=O)=O)c2)S(=O)(=O)c2ccc(F)cc2)cc1	-6	152*	-3	-4	-10	-9
Cc1cc(O)c(C(=O)/C=C/c2cccc([N+](=O)[O-])c2)c(=O)o1	-13	16*	-5	-5	-25	0
Cc1ccc(C2(c3ccccc3)NC(=O)N(CC(=O)NC3(C#N)CCCC3)C2=O)cc1C (stereo unspecified)	5	+	6	-6	x	0
